Laboratory results reported in PubChem BioAssay (EPA / NIEHS).
Results filed as inconclusive are left out. Activity calls are given as the source filed them. How the source made its calls: active means hit-call score of the fitted dose curve at least 0.9, where 1 is the maximum; inconclusive means response in the unintended direction; inactive means score below 0.9.

Experiment: Tanguay_ZF_120hpf_TRUN_legacy: (Legacy) Oregon State University Tanguay Lab 120 Hour Post-fertilization zebrafish Assay for Truncated Body (AID 2283655)
Method: Tanguay_ZF_120hpf_legacy is a whole embryo, multiplexed endpoint assay using zebrafish larvae exposed for 120 hours post fertilization on a 96-well plate.Tanguay_ZF_120hpf_TRUN_legacy is one of one assay component(s) measured or calculated from the Tanguay_ZF_120hpf_legacy assay. It is designed to make measurements of zebrafish development as detected with brightfield microscopy of developing zebrafish embryos.Data from the assay component Tanguay_ZF_120hpf_TRUN_legacy was analyzed into 1 assay endpoints. This assay endpoint, Tanguay_ZF_120hpf_TRUN_legacy, was analyzed in the positive analysis fitting direction relative to DMSO as the negative control and baseline of activity. Using a type of morphology reporter, gain-of-signal activity can be used to understand changes in developmentals as they relate to the whole embryo. To generalize the intended target to other relatable targets, this assay endpoint is annotated to the zebrafish development intended target family, where the subfamily is embryonic morphogenesis.
Zebrafish husbandry: Tropical 5D wild-type adult zebrafish were housed in at an approximate density of 1000 per 100 gallon tank at the Sinnhuber Aquatic Research Laboratory, Oregon State University, Corvallis, OR. Each tank was kept at standard laboratory conditions of 28C on a 14-h light/10-h dark photoperiod in fish water consisting of reverse osmosis water supplemented with a commercially available salt (Instant Ocean). Spawning funnels were placed into the tanks the night prior, and embryos were collected and staged. To increase bioavailability, the chorion was enzymatically removed using pronase (63.6mg/ml, >/= 3.5U/mg, Sigma-Aldrich: P5147) at 4 hours post fertilization (hpf) using a custom automated dechorionator.Chemical exposures: Six hpf dechorionated embryos were placed 1 embryo per well in a 96-well plate prefilled with 90 ul of EM using automated embryo placement systems (AEPS). Ten microliters of each row of dilution plate 2 was added to 2 exposure plates. The final DMSO concentration used was 0.64% (vol/vol). Thirty-two embryos were also exposed to 5uM trimethyltin chloride (positive control). Plates were sealed to prevent evaporation and foil covered to reduce light exposure and kept in a 28C incubator. Embryos were statically exposed until 120 hpf. At 24 hpf, embryos were assessed for photomotor response using a custom photomotor response analysis tool (PRAT) and for developmental toxicity endpoints (MO24: mortality at 24 hpf, DP: developmental progression, SM: spontaneous movement, and NC: notochord distortion). At 120 hpf, locomotor activity was measured using Viewpoint Zebralab and assessed for 18 endpoints. Zebrafish acquisition and analysis program (ZAAP), a custom program designed to inventory, acquire, and manage zebrafish data, was used to collect developmental endpoints as either present or absent (i.e., binary responses were recorded). If mortality occurred for an embryo (at either 24 or 120 hpf), the non-mortality endpoints were not measured.
In the case of `CCCCC(CC)CO` (stereo not given), the outcome is reported as “inactive”.
For `Cc1cc(SC2=C(O)C[C@@](CCc3ccc(N)cc3)(C(C)C)OC2=O)c(C(C)(C)C)cc1CO`, the outcome was “inactive”.
In the case of `CCCCCCCCCCCCCCOS(=O)(=O)O`, the AC50 is reported as 31.3 µM (active).
With `CC(COCC(C)OC(=O)c1ccccc1)OC(=O)c1ccccc1` (stereo not given) the outcome was “inactive”.
For `CC(C)COC(=O)CCCCC(=O)OCC(C)C`, the outcome was “inactive”.
For `COC(=O)CCC(=O)OC`, the outcome was “inactive”.
For `S=c1[nH]c2ccccc2s1`, the AC50 was 11.4 µM (active).
In the case of `O=C(O)c1[nH]n(-c2ccc(S(=O)(=O)O)cc2)c(=O)c1N=Nc1ccc(S(=O)(=O)O)cc1`, the outcome is reported as “inactive”.
In the case of `CN(C)C(=O)NC1(c2ccccc2)CCN(CCC[C@]2(c3ccc(Cl)c(Cl)c3)CCCN(C(=O)c3ccccc3)C2)CC1`, the outcome is reported as “inactive”.
For `CCOCCOCCO`, the outcome was “inactive”.
In the case of `Oc1ccccc1O`, the outcome is reported as “inactive”.
With `CC(=O)OC1CC(C)OC(C)O1` (stereo not given) the outcome was “inactive”.
With `CCCCCCCCCC[N+](C)(C)[O-]` the outcome was “inactive”.
With `CC1(C)C(=O)NC(=O)N1CO` the outcome was “inactive”.
In the case of `CCCC[C@H]1CN(CC2CCOCC2)C(=O)OC12CCN(C1(C)CCN(C(=O)c3c(C)ncnc3C)CC1)CC2`, the outcome is reported as “inactive”.
In the case of `CN(C)C(=O)NC1(c2ccccc2)CCN(CC[C@@]2(c3ccc(F)c(F)c3)CN(C(=O)c3ccccc3)CCO2)CC1`, the outcome is reported as “inactive”.
For `O=C1c2c(O)cccc2Cc2cccc(O)c21`, the outcome was “inactive”.
With `COC(=O)[C@H]1[C@H]2C[C@@H]3c4[nH]c5cc(OC)ccc5c4CCN3C[C@H]2C[C@@H](OC(=O)c2cc(OC)c(OC)c(OC)c2)[C@@H]1OC` the outcome was “inactive”.
For `O=C1OC(c2ccc(O)cc2)(c2ccc(O)cc2)c2ccccc21`, the outcome was “inactive”.
In the case of `O=C(O)CC(O)(CC(=O)O)C(=O)O`, the outcome is reported as “inactive”.
For `O=C(Oc1ccccc1)c1cccc(C(=O)Oc2ccccc2)c1`, the outcome was “inactive”.
In the case of `C=CCCCCCCCCCCCC`, the outcome is reported as “inactive”.
With `O=C(O)c1cccnc1` the outcome was “inactive”.
For `O=C1NC(=O)C(c2ccccc2)(c2ccccc2)N1`, the outcome was “inactive”.
For `Cc1cc(Cc2ccc(N)c(C)c2)ccc1N`, the outcome was “inactive”.
With `CCCCCCCCCCCCCCCCO` the outcome was “inactive”.
For `O=C(O)CN(CC(=O)O)CC(=O)O`, the outcome was “inactive”.
In the case of `CC(C)NCC(O)c1ccc(O)c(O)c1` (stereo not given), the outcome is reported as “inactive”.
For `NC1CCCCC1`, the outcome was “inactive”.
With `CCCCCCCC(=O)OC` the outcome was “inactive”.
For `CC(C)(C)c1ccccc1`, the outcome was “inactive”.
In the case of `N[C@@H](Cc1c[nH]c2ccccc12)C(=O)O`, the outcome is reported as “inactive”.
For `CCc1nc(N)nc(N)c1-c1ccc(Cl)cc1`, the outcome was “inactive”.
With `NC(=Nc1ccccc1)Nc1ccccc1` the outcome was “inactive”.
In the case of `CCCCCCC(CCCCCCCCCCC(=O)OCC(COC(C)=O)OC(C)=O)OC(C)=O` (stereo not given), the outcome is reported as “inactive”.
For `Nc1nc(=S)c2[nH]cnc2[nH]1`, the outcome was “inactive”.
In the case of `CC1=C(C)S(=O)(=O)CCS1(=O)=O`, the outcome is reported as “inactive”.
In the case of `O=[Si]=O`, the outcome is reported as “inactive”.
For `CO[C@@H]1COCC[C@@H]1N[C@@H]1CC[C@@](C(=O)N2CCc3ncc(C(F)(F)F)cc3C2)(C(C)C)C1`, the outcome was “inactive”.
For `NC=O`, the outcome was “inactive”.
